Drawing on PubChem BioAssay (EPA / NIEHS), this text covers AC50 and outcome for eleven compounds.

Several values for one entry are separate records, joined by “and”; a condition that tells them apart may be missing. Identical values can stand only once. Inconclusive results are not listed. Activity calls are given as the source filed them. How the source made its calls, unless noted: active means hit-call score of the fitted dose curve at least 0.9, where 1 is the maximum; inconclusive means response in the unintended direction; inactive means score below 0.9.

A short description of experiment [1]: CCTE_Padilla_ZF_144hpf_TERATOSCORE: (Legacy) CCTE's 144 Hour Post-fertilization zebrafish Assay Teratoscore, Padilla Lab (AID 2283679; active means hit-call score of the fitted dose curve at least 0.9, where 1 is the maximum; inactive means score below 0.9;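 on AC50: zebrafish embryos with chorions exposed by immersion from 6-8 hpf to 5 dpf with daily renewal; teratogenicity score from eye scoring of death hatching and malformations at 144 hpf; higher score means more developmental defects relative to DMSO baseline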). Put shortly:
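Larvae scored by eye at 144 hpf for death, hatching and malformations after a day in clean Hanks'. Before that, daily-renewed exposure at 80 uM (0.4% DMSO, 26C) from roughly 6-8 hpf through 5 dpf, 4 embryos per chemical.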

A short description of experiment [2]: CLD_ACTIN_6hr: CellzDirect (CLD) Gene Expression Assay for Baseline Control (Actin) at 6 hours (AID 2283676).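 Further: active means increased actin mRNA relative to DMSO vehicle.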 Put shortly:
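Baseline actin transcript level measured by qNPA (S1 nuclease protection, chemiluminescence) in human hepatocyte cultures 6 h after chemical exposure; 0.2% DMSO vehicle as reference, cytotoxicity noted from morphology.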

Read-out in experiment [3]: Cytochrome P450 2B6 (Homo sapiens) (UniProt P20813)
Put plainly: CLD_CYP2B6_6hr: CellzDirect (CLD) Gene Expression Assay for xenobiotic metabolism (CYP2B6) at 6 hours (AID 2283677).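 Further: actives raise CYP2B6 transcript above DMSO baseline so AC50 marks an inducer.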 Put shortly:
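CYP2B6 transcript levels, read by chemiluminescent qNPA, were fitted for increase versus DMSO baseline; cultured human liver hepatocytes from two donor preparations were harvested 6 h after exposure to test chemicals at multiple concentrations.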

Read-out in experiment [4]: Cytochrome P450 3A4 (Homo sapiens) (UniProt P08684)
Put plainly: CLD_CYP3A4_6hr: CellzDirect (CLD) Gene Expression Assay for xenobiotic metabolism (CYP3A4) at 6 hours (AID 2283680). Put shortly: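 CYP3A4 mRNA induction, 6 h after dosing of cultured primary human hepatocytes from two donors, read by quantitative nuclease protection (qNPA, chemiluminescence). Vehicle 0.2% DMSO as baseline; morphology-based cytotoxicity annotated yes/no.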

Read-out in experiment [5]: Glyceraldehyde-3-phosphate dehydrogenase (Homo sapiens) (UniProt P04406)
The experiment is described as follows: CLD_GAPDH_6hr: CellzDirect (CLD) Gene Expression Assay for Baseline Control (Glyceraldehyde 3-phosphate dehydrogenase) at 6 hours (AID 2283681).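 Further: active means increased signal relative to DMSO vehicle.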 Put shortly:
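GAPDH baseline-control readout from qNPA (S1 nuclease digestion, probe hybridization, chemiluminescence) in lysates of cultured human hepatocytes harvested 6 h post-dosing. Chemicals tested at multiple concentrations versus 0.2% DMSO vehicle; microscopy-based cytotoxicity flagged yes/no.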

Read-out in experiment [6]: HMG-CoA synthase (HMGCS2), HMGCS2 (gene 3158)
The experiment is described as follows: CLD_HMGCS2_6hr: CellzDirect (CLD) Gene Expression Assay for HMG-CoA synthase (HMGCS2) at 6 hours (AID 2283682).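 Further: actives raise HMGCS2 transcript above the 0.2% DMSO vehicle baseline.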 Put shortly:
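HMGCS2 transcript induction read by quantitative nuclease protection with chemiluminescence, 6 h after dosing of primary human hepatocytes. Baseline was 0.2% DMSO vehicle; phase-contrast morphology gave a yes/no cytotoxicity annotation.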

Read-out in experiment [7]: xenobiotic metabolism (CYP1A2), CYP1A2 (gene 1544)
The experiment is described as follows: CLD_CYP1A2_24hr: CellzDirect (CLD) Gene Expression Assay for xenobiotic metabolism (CYP1A2) at 24 hours (AID 2283683). Put shortly:
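CYP1A2 mRNA induction measured by quantitative nuclease protection (chemiluminescent) in human primary hepatocytes 24 h after multi-concentration chemical dosing with daily fresh solutions. DMSO (0.2%) baseline; positive-direction fitting; morphology-based cytotoxicity noted.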

Read-out in experiment [8]: ABC Transporter (ABCB1), ABCB1 (gene 5243)
Put plainly: CLD_ABCB1_24hr: CellzDirect (CLD) Gene Expression Assay for ABC Transporter (ABCB1) at 24 hours (AID 2283684). Put shortly: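 ABCB1 mRNA induction versus 0.2% DMSO vehicle was read by qNPA chemiluminescence at 24 h. Cultured human hepatocytes from two donor preparations received daily fresh dosing, and phase-contrast cytotoxicity calls were annotated alongside the data.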

Read-out in experiment [9]: Cytochrome P450 2B6 (Homo sapiens) (UniProt P20813)
The experiment is described as follows: CLD_CYP2B6_24hr: CellzDirect (CLD) Gene Expression Assay for xenobiotic metabolism (CYP2B6) at 24 hours (AID 2283686). Put shortly: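 qNPA chemiluminescent measurement of mRNA at 24 hours in human primary hepatocyte cultures from two donor preparations, with daily fresh dosing and 0.2% DMSO vehicle as baseline. Morphology-based cytotoxicity flagged yes/no.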

Read-out in experiment [10]: Cytochrome P450 2C19 (Homo sapiens) (UniProt P33261)
Put plainly: CLD_CYP2C19_24hr: CellzDirect (CLD) Gene Expression Assay for xenobiotic metabolism (CYP2C19) at 24 hours (AID 2283687).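 Further: activity means mRNA induction above DMSO vehicle baseline.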 Put shortly:
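CYP2C19 mRNA was quantified by qNPA chemiluminescence after 24 h of daily dosing of cultured human primary hepatocytes from two donors; vehicle was 0.2% DMSO, and increases over DMSO baseline were fitted.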

Read-out in experiment [11]: Cytochrome P450 3A4 (Homo sapiens) (UniProt P08684)
The experiment is described as follows: CLD_CYP3A4_24hr: CellzDirect (CLD) Gene Expression Assay for xenobiotic metabolism (CYP3A4) at 24 hours (AID 2283689). Put shortly:
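CYP3A4 mRNA induction read by quantitative nuclease protection (chemiluminescence) 24 hr after dosing. Cultured human hepatocytes (two donor preparations) treated daily, vehicle 0.2% DMSO; phase-contrast morphology annotates cytotoxicity.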

Read-out in experiment [12]: organic anion transporter (SLCO1B1), SLCO1B1 (gene 10599)
The experiment is described as follows: CLD_SLCO1B1_24hr: CellzDirect (CLD) Gene Expression Assay for organic anion transporter (SLCO1B1) at 24 hours (AID 2283690). Put shortly: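 SLCO1B1 mRNA induction read at 24 h by quantitative nuclease protection assay (chemiluminescence), analyzed against DMSO baseline. Human hepatocyte cultures from separate donors received fresh dosing solutions daily; vehicle 0.2% DMSO; cytotoxicity flagged by phase-contrast morphology.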

Read-out in experiment [13]: Glyceraldehyde-3-phosphate dehydrogenase (Homo sapiens) (UniProt P04406)
The experiment is described as follows: CLD_GAPDH_24hr: CellzDirect (CLD) Gene Expression Assay for Baseline Control (Glyceraldehyde 3-phosphate dehydrogenase) at 24 hours (AID 2283692). Put shortly:
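GAPDH baseline-control readout: qNPA chemiluminescent mRNA signal in human primary hepatocytes harvested 24 h after daily dosing, normalised to 0.2% DMSO with positive fitting direction; cytotoxicity annotated by phase-contrast morphology.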

Read-out in experiment [14]: ABC Transporter (ABCB11), ABCB11 (gene 8647)
Put plainly: CLD_ABCB11_6hr: CellzDirect (CLD) Gene Expression Assay for ABC Transporter (ABCB11) at 6 hours (AID 2283675).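 Further: hits raise ABCB11 mRNA level so AC50 marks induction.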 Put shortly:
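Read-out was ABCB11 mRNA gain of signal by quantitative nuclease protection assay, relative to 0.2% DMSO vehicle, 6 h post-dose. Cells were primary human hepatocytes from two donors, treated across multiple concentrations; phase-contrast cytotoxicity noted yes/no.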

Read-out in experiment [15]: Cytochrome P450 2C9 (Homo sapiens) (UniProt P11712)
The experiment is described as follows: CLD_CYP2C9_24hr: CellzDirect (CLD) Gene Expression Assay for xenobiotic metabolism (CYP2C9) at 24 hours (AID 2283688). Put shortly:
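Induction of CYP2C9 mRNA was quantified by quantitative nuclease protection assay (chemiluminescence), gain of signal versus 0.2% DMSO vehicle, 24 h after dosing. Human primary hepatocytes (two donors) received fresh chemical daily at multiple concentrations; morphology-based cytotoxicity flagged yes/no.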

Chain of Glyceraldehyde-3-phosphate dehydrogenase (Homo sapiens) (P04406 whole entry, looked up): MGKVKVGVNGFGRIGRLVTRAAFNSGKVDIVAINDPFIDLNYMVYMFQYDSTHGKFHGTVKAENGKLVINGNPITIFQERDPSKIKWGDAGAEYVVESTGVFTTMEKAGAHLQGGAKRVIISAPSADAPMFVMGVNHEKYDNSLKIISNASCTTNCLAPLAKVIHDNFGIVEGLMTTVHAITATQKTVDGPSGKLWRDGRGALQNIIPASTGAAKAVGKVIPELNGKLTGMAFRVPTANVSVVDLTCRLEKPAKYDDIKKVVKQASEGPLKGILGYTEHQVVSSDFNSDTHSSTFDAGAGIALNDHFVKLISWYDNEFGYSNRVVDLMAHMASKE
Chain of Cytochrome P450 3A4 (Homo sapiens) (P08684 whole entry, looked up): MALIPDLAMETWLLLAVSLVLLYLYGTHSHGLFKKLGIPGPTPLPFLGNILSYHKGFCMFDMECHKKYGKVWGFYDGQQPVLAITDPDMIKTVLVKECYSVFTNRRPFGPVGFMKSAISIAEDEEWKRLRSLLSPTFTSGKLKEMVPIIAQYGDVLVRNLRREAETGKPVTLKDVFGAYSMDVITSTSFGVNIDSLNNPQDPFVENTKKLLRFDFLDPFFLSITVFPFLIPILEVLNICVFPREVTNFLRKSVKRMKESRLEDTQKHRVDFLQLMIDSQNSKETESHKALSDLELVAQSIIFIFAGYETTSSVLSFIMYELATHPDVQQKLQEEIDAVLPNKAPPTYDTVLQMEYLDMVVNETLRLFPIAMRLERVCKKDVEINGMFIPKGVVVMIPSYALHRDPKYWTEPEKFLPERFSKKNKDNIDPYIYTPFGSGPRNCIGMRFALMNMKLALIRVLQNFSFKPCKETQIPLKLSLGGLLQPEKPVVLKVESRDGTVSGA
Chain of Cytochrome P450 2C19 (Homo sapiens) (P33261 whole entry, looked up): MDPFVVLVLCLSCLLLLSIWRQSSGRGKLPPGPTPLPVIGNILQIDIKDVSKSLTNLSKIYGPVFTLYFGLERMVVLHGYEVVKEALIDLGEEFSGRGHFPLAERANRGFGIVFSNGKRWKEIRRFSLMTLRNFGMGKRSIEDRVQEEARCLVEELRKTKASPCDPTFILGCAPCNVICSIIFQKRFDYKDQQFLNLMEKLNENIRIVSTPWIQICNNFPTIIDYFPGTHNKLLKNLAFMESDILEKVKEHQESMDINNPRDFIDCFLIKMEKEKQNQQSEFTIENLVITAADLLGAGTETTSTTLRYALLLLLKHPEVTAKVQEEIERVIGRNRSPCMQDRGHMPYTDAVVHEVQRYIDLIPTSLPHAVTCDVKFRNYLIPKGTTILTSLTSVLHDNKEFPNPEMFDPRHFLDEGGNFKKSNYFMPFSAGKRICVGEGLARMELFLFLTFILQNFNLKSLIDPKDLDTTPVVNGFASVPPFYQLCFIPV

As for `O=C(O)C(F)(F)C(F)(F)C(F)(F)C(F)(F)C(F)(F)C(F)(F)C(F)(F)C(F)(F)C(F)(F)F`, in experiment [1], the AC50 (usually the concentration at which the activity in the assay is half-maximal) is 60.2 µM (active).
Consider `CC(c1ccc(O)cc1)(c1ccc(O)cc1)c1ccc(O)cc1`, for which the outcome in experiment [1] was inactive.
As for `CCC(C)(c1ccc(O)cc1)c1ccc(O)cc1`, in experiment [1], the AC50 is 15.5 µM (active) and 1.34 µM (active).
Regarding `CN(C)CCO`, in experiment [1], the compound was classed as inactive.
`CCCCCCCCCc1ccc(O)cc1`: the AC50 in experiment [1] is 61.4 µM (active).
Regarding `O=C(NC(=O)c1cc(F)c(F)cc1Cl)Nc1cc(F)ccc1N1CCC(C(=O)O)CC1`, the AC50 in experiment [1] is 31 µM (active).
With `CN(C)c1nc(=O)n(C2CCCCC2)c(=O)n1C`, the call in experiment [2], in experiment [3], in experiment [1], in experiment [4], in [5] and in experiment [6] was inactive. Moreover, the compound was classed as inactive in experiment [7], in experiment [8], in [9], in [10], in [12] and in experiment [13]. The AC50 in experiment [11] was 3.97 µM (active).
In the case of `Cc1cc(O)ccc1Cl`, the AC50 in [1] is 112 µM (active).
Same read-out and setting: the same measure for `CC#Cc1cc(C)nc(Nc2ccccc2)n1`: 33.4 µM (active).
Turning to `CCC(C)(CC)c1cc(NC(=O)c2c(OC)cccc2OC)on1`, the result in experiment [14], in experiment [2], in experiment [5], in [8], in [15] and in experiment [12] was inactive. The AC50 in experiment [3] is 0.116 µM (active); in experiment [1] it was 58.2 µM (active); in [4] it was 0.0356 µM (active); in [7], 8.57 µM (active); in experiment [9] it was 0.259 µM (active); in experiment [11], 0.0271 µM (active).
As to `Cc1ccccc1CO[C@@H]1C[C@@]2(C(C)C)CC[C@]1(C)O2`, the result in [2], in [5], in experiment [8], in [10], in experiment [15] and in [12] was inactive. Besides, the AC50 is 73.1 µM (active) in [1], 16.5 µM (active) in experiment [7], 3.91 µM (active) in experiment [9] and 20 µM (active) in experiment [11].
